# KCNQ2 enhance: potentiators of rat KCNQ2 potassium channel; CHO-K1 KCNQ2, FluxOR thallium flux fluorescence; stronger effect = higher value; Potassium voltage-gated channel subfamily KQT member 2 (Rattus norvegicus), O88943; B-score at 10 µM; 310,000 tested, 0.54% active;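 active means fluorescence ratio B-score at least 3 SD of library B-scores, with initial fluorescence B-score within 3 of them, cut at about 5.3 in these data; same plate scores as AID 2156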;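 further: B-score of peak minus minimum over baseline fluorescence ratio after K+ and Tl+ stimulus; positive B-score means potentiation of KCNQ2 with more thallium influx and brighter signal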
# KCNQ2 inh: rat KCNQ2 potassium channel inhibitors, primary screen, cell-based, CHO-K1, FluxOR thallium flux, B-score. Potassium voltage-gated channel subfamily KQT member 2 (Rattus norvegicus), O88943. 20 min; stronger effect = lower value. B-score at 10 µM. 310,000 tested, 1.1% active. AID 2156, 2009;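 active means fluorescence ratio B-score at most minus 3 library SDs, with starting brightness B-score within 2 library SDs, cut at about -5.5 in these data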
# Kir21 confirm: mouse Kir2.1 channel blockers, retest, confirmation, cell-based, FluxOR thallium flux, duplicate; shares compounds with KCNQ2 enhance; 2,300 tested, 41% active; AID 2032, 2009; Kir2.1-expressing cells, FluxOR thallium flux fluorescence; stronger effect = lower value; Tl flux remaining, % of negative control (stronger effect = lower value), % at 10 µM;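 active means Primary-screen hit whose thallium flux fell at least 3 control SD below untreated wells in both duplicates, with normal baseline fluorescence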;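 further: 0% = blank wells without stimulus and 100% = stimulated no-compound controls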
# Target sequence (P35561 whole entry, looked up): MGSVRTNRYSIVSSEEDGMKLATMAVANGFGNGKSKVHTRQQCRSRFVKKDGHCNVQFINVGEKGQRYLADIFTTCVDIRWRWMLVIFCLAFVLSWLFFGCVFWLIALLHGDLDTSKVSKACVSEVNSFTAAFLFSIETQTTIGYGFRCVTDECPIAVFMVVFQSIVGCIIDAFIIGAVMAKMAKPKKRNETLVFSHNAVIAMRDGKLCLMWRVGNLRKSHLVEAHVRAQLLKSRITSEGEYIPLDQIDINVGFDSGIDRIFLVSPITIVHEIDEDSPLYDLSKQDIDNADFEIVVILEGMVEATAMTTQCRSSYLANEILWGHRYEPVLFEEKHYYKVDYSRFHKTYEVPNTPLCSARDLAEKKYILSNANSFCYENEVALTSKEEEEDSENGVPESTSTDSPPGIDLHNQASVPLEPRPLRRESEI
# HEK293 Tl flux: alters thallium flux in parental HEK293 cells, Kir2.1 counter-screen; FluxOR signal as % of negative control (100 = no effect), % at 10 µM; AID 2105; FluxOR thallium flux fluorescence; 0% = unstimulated blank wells; shares compounds with KCNQ2 enhance; 2,300 tested, 19% active;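 active means dye signal at least 3 control SD above or below untreated wells in both duplicates, raw fluorescence within 3, either direction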;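 further: percent is based on the flux ratio of peak minus minimum fluorescence over baseline F0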
# CHO-K1 ctr: nonspecific thallium flux increase in parental CHO-K1, confirmation, counter-screen for KCNQ2 potentiator project, cell-based, FluxOR thallium flux, duplicate; shares compounds with KCNQ2 enhance; parental CHO-K1 cells, FluxOR thallium flux fluorescence; zero = vehicle mean+3SD, 100% = vehicle-minus-blank window; activity increase over 3SD of controls, % at 10 µM; 1,200 tested, 43% active; AID 2282, 2010;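 active means signal rise of at least 3 SD above the untreated control mean, in both duplicate wells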;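 further: counter screen of KCNQ2 potentiator hits so any rise reflects channel-independent effects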
# KCNQ1 sel pot: human KCNQ1 channel potentiation off-target, confirmation, selectivity assay for KCNQ2 potentiator project, cell-based, CHO, FluxOR thallium flux; 1,200 tested, 28% active; activation over 3SD threshold, % at 10 µM; CHO KCNQ1 stable, FluxOR thallium flux fluorescence; beyond 3SD, as % of vehicle-control signal; AID 2283, 2010; shares compounds with KCNQ2 enhance;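 active means fluorescence ratio rise of at least 3 SD of vehicle wells above their mean, in both replicate wells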;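 further: 0% = vehicle mean plus 3 SD and 100% = vehicle minus unstimulated blank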
# KCNQ2 pot confirm: rat KCNQ2 channel potentiators, confirmation, cell-based, CHO, FluxOR thallium flux, duplicate; shares compounds with KCNQ2 enhance; CHO-KCNQ2 cells, FluxOR thallium flux fluorescence; potentiation, less the hit threshold, % at 10 µM; 1,200 tested, 68% active; AID 2287, 2010;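 active means fluorescence ratio rising 3 SD or more over the vehicle control mean in both replicates, plus primary screen hit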;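 further: peak minus minimum thallium fluorescence divided by baseline after K/Tl stimulus; 0% = vehicle mean plus 3 SD and 100% = vehicle minus unstimulated blank difference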
# Kir2-1 sel: mouse Kir2.1 channel activation off-target, confirmation, selectivity assay for KCNQ2 potentiator project, cell-based, HEK293, FluxOR thallium flux; HEK293 Kir2.1, FluxOR thallium flux fluorescence; activity over 3SD threshold, % at 10 µM; shares compounds with KCNQ2 enhance; 1,200 tested, 2% active;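 active means fluorescence ratio rise of at least 3 SD above the vehicle-control mean, seen in both replicates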;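 further: 0% = vehicle mean plus 3 SD and 100% = vehicle minus no-stimulus blank window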
# KCNQ2 W236L pot: potentiators of retigabine-insensitive KCNQ2 W236L, mechanism study for KCNQ2 potentiator project, cell-based, rat KCNQ2 W236L, CHO, automated patch clamp. shares compounds with KCNQ2 enhance. automated patch clamp current. current increase over 3SD of negative controls (%), stronger effect = higher value, % at 25 µM. 940 tested, 10% active. AID 2558, 2010;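 active means current increase at least 3 SD of the untreated controls above them in both duplicate recordings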
# * hit, by the source's call; i = inactive; . = no result given. In the library only some 1.6% were active in any assay of this set; here they are far more common.
SMILES,KCNQ2 enhance,KCNQ2 inh,Kir21 confirm,HEK293 Tl flux,CHO-K1 ctr,KCNQ1 sel pot,KCNQ2 pot confirm,Kir2-1 sel,others
CCOC(=O)c1c(CSC(=N)N)n(-c2ccc(C)cc2)c2cc(Br)c(OC(C)=O)cc12,.,i,58%*,i,.,.,.,.,
COCc1cc(=O)[nH]c(Cc2c(Cl)cccc2Cl)n1,0.02,i,.,.,.,.,.,.,
CCOC(=O)C1=C(C)NC(C)=C(C(=O)OCC)C1c1cn(-c2ccccc2)nc1-c1ccco1,11*,i,i,i,17*,86*,-12,-17,
COc1ccccc1-n1cc(C(=O)N2CCCC(CO)(Cc3ccccc3C)C2)cn1 (centres undefined),.,i,.,.,.,.,.,.,
OCCCn1c(C2CCCN2c2nc(-c3ccc(Cl)cc3)cs2)nc2cc(Cl)c(N3CCCCC3)cc21 (centres undefined),8.1*,i,i,i,13*,-21,8.9*,-26,KCNQ2 W236L pot=i
Cc1ccc(NC(=O)CC2CCCC2)c(Br)c1,16*,i,i,i,-20,-12,52*,-25,KCNQ2 W236L pot=i
CCn1c(=S)[nH]c2scc(-c3cccs3)c2c1=O,18*,i,i,508%*,3.7*,-18,94*,1.6*,KCNQ2 W236L pot=i
C=CC#CC1(O)CC(C)N(C)CC1C (centres undefined),.,i,.,.,.,.,.,.,
COc1cc(C(=O)NNc2nc3cc4c(cc3s2)OCO4)cc(OC)c1OC,12*,i,i,i,-4,-41,-9,-33,
COc1ccc(CCN(C)C(=O)Cc2ccc(-c3ccccc3)cc2)cc1OC,.,i,.,.,.,.,.,.,
O=c1[nH]c(C2CCCN(S(=O)(=O)c3ccccc3)C2)nc2c1nnn2Cc1ccc(OC(F)(F)F)cc1 (centres undefined),0.06,i,.,.,.,.,.,.,
COc1ccc(C)cc1N(C(=O)c1snc(C(N)=O)c1N)C(C(=O)NC1CCCCC1)c1ccc(C)o1 (centres undefined),.,i,.,.,.,.,.,.,
CCn1c(SCC(=O)Nc2ccc(F)cc2)nnc1C1CC1,.,i,.,.,.,.,.,.,
O=C(Cc1ccc(Cl)cc1)NNc1c(F)c(F)cc(F)c1F,0.53,i,.,.,.,.,.,.,
CCN(CC)C(=O)c1ccc(-c2nnc(OC)c3ccccc23)cc1,0.49,i,.,.,.,.,.,.,
CCOc1cc(S(=O)(=O)NCCCN2CCOCC2)c(C)cc1C,0.78,i,.,.,.,.,.,.,
COC(=O)CN1C(=O)Nc2ccc(Cl)cc2C1c1ccccc1 (centres undefined),1.8,i,.,.,.,.,.,.,
COc1ccc(CCNc2ncnc3cc(OC)c(OC)cc23)cc1OC,2.1,i,.,.,.,.,.,.,
Cn1c(=O)[nH]c2ccc([N+](=O)[O-])nc21,.,i,.,.,.,.,.,.,
COc1cc(OC)c2c(-c3ccccc3)cc(=O)oc2c1C(CCN1CCCC(C)C1)c1ccc(N(C)C)cc1 (centres undefined),.,i,.,.,.,.,.,.,
COc1ccc(Oc2c(-c3ccc(O)cc3O)n[nH]c2C)cc1,.,i,61%*,i,.,.,.,.,
COc1ccc2nc(N=NC3=C(O)CC(C)(C)CC3=O)sc2c1,0.64,i,.,.,.,.,.,.,
COc1ccc(CCN(C)C(=O)C2CCCN(C3CCN(Cc4ccccc4)CC3)C2)cc1OC (centres undefined),0.16,i,.,.,.,.,.,.,
O=C(NCCCN1CCCC(O)C1)c1cc(COc2ccc(F)cc2F)on1 (centres undefined),0.33,i,.,.,.,.,.,.,
COc1cccc(C(=O)COC(=O)CCC(=O)c2ccccc2)c1,.,i,.,.,.,.,.,.,
SMILES,KCNQ2 enhance,KCNQ2 inh,Kir21 confirm,HEK293 Tl flux,CHO-K1 ctr,KCNQ1 sel pot,KCNQ2 pot confirm,Kir2-1 sel,others
CN(CCOCCOc1ccc2ccccc2c1)Cc1ccccc1,.,i,17%*,i,.,.,.,.,
CC1CCN(S(=O)(=O)c2cn(CC(=O)N3CCN(c4cccc(C(F)(F)F)c4)CC3)cn2)CC1,.,i,.,.,.,.,.,.,
Cc1cc(C(=O)c2ccc3ccccc3c2)c(C)o1,.,i,.,.,.,.,.,.,
C#CCNC(=O)C1=C[C@@H](C2CC2)C[C@@H](OCc2ccc(CO)cc2)O1,0.66,i,51%*,i,.,.,.,.,
Cc1cc(C)c(Cn2c3ccccc3c3cnn(CC(=O)NCc4ccccn4)c(=O)c32)c(C)c1,14*,i,i,i,-40,-14,8.7*,-12,KCNQ2 W236L pot=i
COCCN(C(=O)COC(=O)CCCOc1ccccc1)c1c(N)n(Cc2ccccc2)c(=O)[nH]c1=O,0.52,i,.,.,.,.,.,.,
COc1ccc(C2C(C#N)=C3NC(=O)c4c(sc5c4CCCCC5)N3C3=C2C(=O)CC(C)(C)C3)cc1 (centres undefined),13*,i,i,i,70*,-4,15*,-23,KCNQ2 W236L pot=i
Cc1cc(OCC(=O)NNC(=S)NC(=O)c2ccc(Br)o2)ccc1Cl,8.1*,i,i,i,90*,-3,-22,-40,
COc1cccc(/C=C/C(=O)OCC(=O)N2CCN(S(=O)(=O)c3ccc(Cl)cc3)CC2)c1,2,i,.,.,.,.,.,.,
N#CC(c1ccc(O)cc1)c1ncc(C(F)(F)F)cc1Cl (centres undefined),2.2,i,48%*,i,.,.,.,.,
COc1ccc(CN2CCN(C(=O)Cn3nc(C(=O)O)c4ccccc4c3=O)CC2)cc1F,0.11,i,.,.,.,.,.,.,
COc1ccc(-c2cc(=O)oc3c(O)c(O)ccc23)cc1,1.4,i,.,.,.,.,.,.,
CCCCCNC(=O)c1ccc2c(=O)n(CC3CCCO3)c(=O)[nH]c2c1 (centres undefined),6.1*,i,i,i,-10,-28,-12,-41,
Cc1cc(C(=O)NNC(=O)/C=C/c2ccc(F)cc2)c(C)o1,.,i,.,.,.,.,.,.,
O=C(CSc1nnc(CNC(=O)c2ccccc2)o1)NCc1ccc2c(c1)OCO2,.,i,.,.,.,.,.,.,
Cc1cccc(/C=N/NC(=O)c2c(-c3ccccc3)noc2C)c1O,.,i,.,.,.,.,.,.,
Cc1ccc(/C(=N/Nc2nc3ccccc3s2)C2=C(O)c3ccccc3C2=O)cc1,0.85,i,i,i,.,.,.,.,
CC1CCC(NC(=O)c2cc(S(=O)(=O)N(C)C)ccc2N2CCCC2)CC1 (centres undefined),.,i,.,.,.,.,.,.,
CCOC(=O)N1CCN(C(=O)/C(=C/c2ccc(Br)cc2)NC(=O)c2ccc(OC)cc2)CC1,.,i,.,.,.,.,.,.,
CCC(O)(CC)C(=O)N(Nc1ccc(C)cc1)c1ccc(C)cc1,5.6*,i,i,i,-6,-4,-1,-42,KCNQ2 W236L pot=37%*

# Compound activity (PubChem BioAssay)
